HCV inh: blocks hepatitis C virus; Huh7.5.1 HCVcc-Cre infection, luciferase reporter, 44 h; Potency, µM (highest dose often 41.8 µM), for the others: at the highest dose activity change, negative = inhibition, actives largely listed as inhibitors; 340,000 tested, 3.4% active; AID 651820; active = well fitted inhibition curve with a large enough effect; inconclusive = small, poorly fitted or top-dose-only effect, or another doubt; inactive = no such curve, though single readings can be large or run the other way; note: potency is the fitted concentration of half-maximal effect
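Cells seeded at 1,000/well and cultured 4 h, then compounds added followed by HCVcc-Cre virus (~0.5 moi). After 44 h further culture, luciferase substrate was added, plates held 15 min at room temperature, and luminescence read for 15 sec.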
Marburg entry inh: Marburg virus entry inhibition | AID 540276 | Marburg virus pseudotyped entry inhibition, cell reporter | Potency, µM (doses to about 37.8 µM), without a hit: at the highest dose activity change, negative = inhibition, usual class: inhibitors | 300,000 tested, 1.8% active; calls by dose curve; tested in HEK293 cells; note: potency is the fitted concentration of half-maximal effect
LASV entry inh: inhibitors of Lassa virus binding or cell entry | Lassa virus pseudotype entry inhibition, cell reporter | 300,000 tested, 1.2% active | Potency, µM (top dose mostly 37.9 µM), for inactives: top-dose activity change, negative = inhibition, usual class: inhibitors | AID 540256; calls by dose curve; tested in HEK293 cells; note: potency is the fitted concentration of half-maximal effect; nearly all actives have a fitted effect of over 50% in size
Vaccinia Venus: vaccinia inhibition (Venus reporter); Potency, µM (doses to about 36.5 µM), without a hit: at the highest dose activity change, negative = inhibition, most hits filed as inhibitors; 330,000 tested, 0.46% active; AID 720580; Vaccinia virus Venus reporter expression, fluorescence; calls by dose curve; tested in A549 cells; note: potency is the fitted concentration of half-maximal effect; nearly all actives have a fitted effect of over 30% in size
HCMV inh: blocks human cytomegalovirus replication; HFF cells, HCMV-luciferase reporter, 72 h; stronger effect = lower value; activity change, negative = inhibition, % at 57.5 µM; 410,000 tested, 4.5% active; in the data active = activity change below about -60%; inconclusive = no clear call, values can overlap the other calls; inactive = above about -39%
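Human foreskin fibroblasts infected with luciferase-reporter HCMV at MOI 1 PFU/cell, compounds at two doses. Luciferase measured 72 h post infection; normalized to buffer-only basal and Salinomycin (10uM) controls.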
VACV mCherry inh: vaccinia inhibition (mCherry reporter) | Vaccinia virus mCherry reporter infection, fluorescence | Potency, µM (top dose mostly 36.5 µM), for inactives: top-dose activity change, negative = inhibition, most hits filed as inhibitors | 310,000 tested, 0.63% active; calls by dose curve; tested in A549 cells; note: potency is the fitted concentration of half-maximal effect; nearly all actives have a fitted effect of over 35% in size
* marks the source's active call; other numbers are inactive results; i = inactive; ? = inconclusive; . = not tested or not shown; [ ] = another dose, or the depositor's remark. An excerpt weighted towards active compounds, which were near 7.8% of everything screened. % is set by controls: 0 for no effect and ±100 for the full control effect.

SMILES | HCV inh | Marburg entry inh | LASV entry inh | Vaccinia Venus | HCMV inh | VACV mCherry inh
Cc1cc(=O)c2ccc(Cl)cc2[nH]1 | 1.9%[8.37 µM] | 2.1% | -12.7% | -5.2% | -12.0 | -2.9%
C=C(C)c1cccc(C(C)(C)NC(=O)Nc2ccc(C(N)=O)cc2)c1 | -17.6% | ? | 0.0%[46.1 µM] | -13.9% | -67.4* | i
COc1cc(=O)n2c(c1C(=O)N(C)Cc1cscn1)CCN(C(=O)c1ccc(C)cc1C)CC2 | . | . | . | -7.6% | . | -0.5%
O=C(CSc1nnc2c(n1)[nH]c1ccc(F)cc12)Nc1ccccc1F | 2.8% | 21.6%[46.1 µM] | ? | -15.7% | -27.2 | i
COC(=O)C1=C(c2ccccc2)c2ccccc2S(=O)(=O)N1CC(=O)Nc1ccc(F)c(F)c1 | . | ? | 11.2µM* | 1.4% | -30.4 | -11.7%
O=C(c1ccccc1)c1nn(-c2ccccc2)c(=O)cc1-c1ccccc1 | . | . | . | 0.0% | . | -2.6%
COc1ccc2nc3cc(Cl)ccc3c(Nc3ccc(O)c(CN4CCN(C)CC4)c3)c2c1 | ? | 4.47µM* | ? | ? | 17.2 | ?
CC(NC(=O)c1cc(F)ccc1F)c1nnc2n1CCN(Cc1ccco1)CC2 (stereo not drawn) | . | . | . | -0.3% | . | -1.6%
Cc1ccc(/C=C2/Sc3ccccc3N(CC(=O)NCC3CCCO3)C2=O)cc1 (stereo not drawn) | ? | . | . | -9.4%[7.34 µM] | . | -18.4%[7.34 µM]
CC(=O)Nc1nonc1-c1nnc(SCC(=O)Nc2cc(C)cc(C)c2)n1C | . | ? | 6.6%[46.1 µM] | -13.9% | 2.3 | -7.5%
COc1ccc(-n2c(=O)c3c4c(sc3n(CC(=O)NCc3ccco3)c2=O)CCC4)c(OC)c1 | 12.6µM* | -8.5% | -2.7% | . | . | .
C/C(=N\NC(=S)NCc1ccccc1)c1ccc(C(C)(C)C)cc1 | -21.5% | ? | 0.461µM* | -29.5% | 17.1 | -27.7%
O=C(NCc1ccc(F)cc1)C(c1ccccc1)c1ccccc1 | -6.0% | . | . | . | -10.9 | .
CN(C(=O)COC(=O)c1ccc(C(C)(C)C)cc1)C1CCS(=O)(=O)C1 (stereo not drawn) | 19.7% | 3.9% | -11.0% | -12.5% | -35.2 | -13.7%
N#C/C(=C\c1ccc([N+](=O)[O-])cc1)c1ccccn1 | -22.2% | 12.7%[46.1 µM] | 1.7% | -15.3% | -74.6* | -24.6%
CC(C)(C)NC(=O)CN1C(=O)NC(c2ccccc2)(c2ccccc2)C1=O | -7.5% | 5.8%[46.1 µM] | 1.2%[46.1 µM] | 3.4% | -81.1* | -8.7%
O=C(Nc1cccnc1Cl)c1cc2c(s1)-c1ccccc1OC2 | ? | . | . | . | -32.7 | .
Cc1ccccc1-n1sc2cc(F)ccc2c1=O | ? | ? | -16.8% | -16.8% | -97.8* | -27.3%
COc1ccc(/C=C/c2c([N+](=O)[O-])c(=O)n(C)c(=O)n2C)c(OC)c1OC | -8.6% | ? | ? | -21.6% | -64.7* | ?
O=C(c1ccncc1)N1CC(=O)N2[C@H](CO)[C@H](c3ccc(Br)cc3)[C@@H]2C1 | . | . | . | . | -12.8 | .
c1csc(-c2nc3c4ccccc4c4ccccc4c3[nH]2)c1 | 12.6µM* | ? | -28.2% | ? | -20.6 | ?
O=C(CCc1ccccc1)OCCN1CCOCC1 | 21.1% | 1.2% | -14.2% | -10.7% | -2.0 | .
COC(=O)c1ccccc1NN=Nc1ccccc1[N+](=O)[O-] | . | . | . | 16.2% | -101.0* | i
CCn1c2ccccc2c2cc(C#N)c(N)nc21 | 12.6µM* | . | . | . | -5.1 | .
COc1ccc(Cn2c(SCc3cc(C)ccc3C)nc3cc(OC)c(OC)cc3c2=N)cc1 | 2.82µM* | 4.61µM* | 6.51µM* | . | -23.2 | .
SMILES | HCV inh | Marburg entry inh | LASV entry inh | Vaccinia Venus | HCMV inh | VACV mCherry inh
CC(C)C[C@@H]1NC(=O)[C@H](Cc2ccccc2)N(C)C(=O)[C@H](C)NC(=O)c2ccccc2NC(=O)[C@H](Cc2ccc(O)cc2)N(C)C1=O | 8.91µM* | . | . | -23.6% | -29.9 | ?
Oc1ccccc1/C=N/NC(=S)NCCc1ccccc1 | 11.2µM* | ? | 0.5%[46.1 µM] | -18.8% | -69.9* | ?
CCOc1ccc(Nc2nc(N)c3ccccc3n2)cc1 | 1.9% | 4.47µM* | ? | ? | -2.3 | ?
COc1ccc(C2c3ccc4ccccc4c3Oc3ncn(CCN4CCOCC4)c(=N)c32)cc1OC (stereo not drawn) | ? | . | . | . | 37.8 | .
Cc1ccc(S(=O)(=O)c2nc(-c3ccccc3)oc2SCC(=O)NCC2CCCO2)cc1 (stereo not drawn) | 10µM* | ? | -34.4%[46.1 µM] | -11.2% | ? | -10.1%
CCOc1ccc(C(=O)NCCC2=CCCCC2)cc1OCC | 5.01µM* | ? | -27.8%[46.1 µM] | -3.8% | 96.0 | -5.3%
C=CC[n+]1c(-c2ccc(OCC)cc2)csc1NNC(=O)Nc1ccccc1 | 7.08µM* | -7.1% | ? | ? | -87.9* | -19.2%
C=CCn1c(C)cc(C(=O)COc2ccc(C)nc2[N+](=O)[O-])c1C | ? | ? | ? | -14.1% | -92.1* | i
CCCCn1nnc(NC(=S)NC(=O)c2ccc(-c3cccc(Cl)c3Cl)o2)n1 | -7.1% | ? | 4.0% | 0.112µM* | . | ?
CN(C)c1ccc(Cn2ccc3ccccc32)cc1 | . | . | . | 5.7% | . | 36.6%
COc1cc2c(cc1NC(=O)c1ccc3c(c1)OCO3)oc1ccccc12 | 14.1µM* | ? | ? | 4.7% | 1.3 | -8.8%
Cc1ccc(C)c(NC(=O)c2nc(Cl)ccc2Cl)c1 | -4.1% | . | . | . | 19.8 | .
CCc1cccc(CC)c1NC(=S)NCCc1c(C)[nH]c2ccc(C)cc12 | 22.4µM* | ? | ? | 15.8µM* | -92.9* | 10µM*
CCc1nc(NCc2ccccn2)c2oc3ccccc3c2n1 | ? | ? | -23.9% | ? | -63.3* | .
COC(=O)c1cc(CSc2nc3ccc(C)cc3[nH]2)oc1C | ? | ? | -23.8% | ? | ? | .
COc1ccc(C(=O)c2[nH]c(N)c(C(=O)NCCc3c[nH]c4ccccc34)c2-c2ccccc2Br)cc1 | . | . | . | -20.9% | -15.2 | -25.8%
CC(C)c1ccc(C(=O)NCCCN2CCN(CCCNC(=O)c3ccc(C(C)C)cc3)CC2)cc1 | ? | ? | 11.2µM* | ? | -80.2* | -1.3%
Cc1cc(OCc2cc(C(=O)NCCN3CCCCC3CO)no2)cc(C)c1Cl (stereo not drawn) | 8.91µM* | ? | ? | ? | -10.8 | -14.2%
C[C@H]1[C@@H](NS(=O)(=O)c2ccc([N+](=O)[O-])cc2)CC[C@@]23CCCN2C(=O)CCC[C@@H]13 | . | . | . | . | -20.9 | .
Nc1c(C(=O)NCCc2ccccc2)sc2nc(N3CCOCC3)c3c(c12)CCCC3 | ? | -17.5%[46.1 µM] | 2.9% | -26.1% | ? | ?
Cn1c(/C=C/c2cccc([N+](=O)[O-])c2)c([N+](=O)[O-])c(=O)n(C)c1=O | ? | 8.91µM* | ? | ? | -102.3* | ?
COc1cccc(OC)c1C(=O)Nc1nc2c(s1)CCc1ccccc1-2 | . | . | -1.6%[46.1 µM] | -6.3% | -12.9 | -2.6%
CCOc1ccc(-c2nc(N)ncc2-c2ccc(OC)cc2)c(O)c1 | ? | ? | -16.4% | ? | 23.0 | ?
Cc1ncc2c(c1CNS(=O)(=O)N(C)C)CCN(C(=O)/C=C/c1cccc(F)c1)C2 | . | . | . | 6.0% | . | -3.8%
Clc1nc(NCC2CCCO2)c2[nH]cnc2n1 (stereo not drawn) | . | . | . | -13.8% | . | -24.0%
O=C(c1ccco1)N1CCN(C(=O)C2CCN(S(=O)(=O)c3cnc[nH]3)CC2)CC1 | 31.6µM* | -8.7% | -14.0% | -9.3% | 49.4 | -14.9%
O=Cc1cn(-c2ccccc2)nc1-c1ccc(F)cc1 | 0.2% | . | . | . | -3.1 | .
CCN1CCN(Cc2c(O)ccc3oc(C)c(C(=O)Nc4cccc(C(F)(F)F)c4)c23)CC1 | . | ? | ? | -11.0% | -31.0 | -14.9%
COc1ccc(C(=O)N(Cc2ccccc2)c2cccc(C)c2)cc1 | -10.0% | . | . | . | -60.2* | .
CCOc1ccc(CCNC(=O)CCc2c(C)nc3c(c(C)nn3-c3ccccc3)c2C)cc1OCC | . | ? | 7.5%[46.1 µM] | -21.6% | 11.0 | ?
